# In ChEMBL document CHEMBL3433997, “St. Jude Leishmania screening dataset” (2016):
# Target: Hexose transporter 1 (Plasmodium falciparum) (UniProt O97467)
# Experiment: ST_JUDE_LEISH: Cytotoxicity at 2uM final concentration against transgenic Leishmania Mexicana promastigotes LmPfHT that are glucose transport deficient and complemented with the Plasmodium falciparum hexose transporter. Activity is measured by DNA content using SYBR green in vitro
# Type: functional
row,Compound,inhibition
1,Fc1cc(Cl)ccc1Nc1ccnc2cc(-c3ccc(CN4CCCCC4)o3)ccc12,1.59%
2,O=C(/C=C/c1ccc(Cl)c(Cl)c1)N1CCC(CN2CCC(c3c[nH]c4ccncc34)CC2)CC1,5.47%
3,COc1cc(Cc2cnc(N)nc2N)cc(OCCCC#N)c1OC,-1.21%
4,O=C(Nc1ccc(Br)cc1)N1CCC(n2c(-c3ccccc3)nc3cccnc32)CC1,1.56%
5,CC(C)c1cccc(OCC2CCN(c3ncc(C(=O)NC4CC4)cc3Cl)CC2)c1,-0.04%
6,CCCC(C)N(Cc1ccc(C(C)(C)C)cc1)C(=O)c1cccc(OC)c1 (stereo not given),-0.47%
7,Fc1ccc2[nH]cc(CCNCc3ccc(-c4cccc(-c5nc6ccccc6[nH]5)c4)cc3)c2c1,4.54%
8,Nc1ncc(Cc2ccc3c(ccc4ccccc43)c2)c(N)n1,12.7%
9,Cn1c(NC(=O)C2CCC(CNC(=O)c3ccc(O)c(-c4cccc([N+](=O)[O-])c4)c3)CC2)nc2ccccc21 (stereo not given),2.47%
10,O=c1cc(NCCCNCc2ccc(Cl)c(Cl)c2)[nH]c2ccc(Oc3ccccc3)cc12,-1.42%
11,CN(C)CCN(C)C(=O)c1cc(-c2ccncc2)c(-c2ccc(Cl)c(O)c2)o1,8.13%
12,COc1ccc(CNC2CCN(C)CC2)cc1-c1ccc(S(=O)(=O)NCc2ccccc2)cc1,4.24%
13,Fc1cccc2sc(Nc3nc(-c4ccccn4)cs3)nc12,0.63%
14,CCc1c(C(=O)NC2CCC(N3CCC(c4ccccc4C)CC3)CC2)[nH]c2ccc(OC)cc12 (stereo not given),-0.58%
15,O=C(c1ccc(-c2cnc3[nH]cc(-c4ccc(C(=O)N5CCOCC5)cc4)c3c2)cc1)N1CCOCC1,-1.48%
16,COc1ccc2nccc([C@@H](O)CN3CCC(NCc4ccc5nsnc5c4)CC3)c2c1,-1.13%
17,COc1ccccc1NC(=O)Nc1ccc(-c2ccc(-c3nc4cc(C(F)(F)F)ccc4[nH]3)cc2)cc1,4.25%
18,CC(C)CCN1CCCN(Cc2ccc(C(=O)Nc3ccc(C(C)(C)C)cc3)cc2)CC1,1.37%
19,N#Cc1cccc(NC(=O)NC2CCN(CCCCCNC(=O)/C=C/c3ccc(Cl)c(Cl)c3)CC2)c1,5.86%
20,Cc1cc(C)c2nc(N3CCC(C(=O)NCCCN4CCC(N5CCCCC5)CC4)CC3)sc2c1,2.91%

row,Compound,inhibition
1,O=C(/C=C/c1ccc(Cl)c(Cl)c1)NCCCCCN1CCCN(C(=O)Nc2ccc(C(F)(F)F)cc2)CC1,2.53%
2,CS(=O)(=O)c1cccc(-c2cnc3[nH]cc(-c4ccc(C(=O)O)cc4)c3c2)c1,-0.81%
3,CC12CCC(CN(CC(O)Cn3c4ccccc4c4cc(I)ccc43)C1)C2(C)C (stereo not given),2.5%
4,NS(=O)(=O)Cc1cccc(-c2ccnc3ccc(-c4cccc(S(N)(=O)=O)c4)cc23)c1,0.84%
5,Cc1ccc(OCCCCON2C(=N)N=C(N)NC2(C)C)cc1C,1%
6,O=C(Nc1ccsc1)Nc1cccc(-c2cccc(-c3nc4cc(F)ccc4[nH]3)c2)c1,2.8%
7,O=C(/C=C/c1ccc(C(F)(F)F)cc1)NCCCCCN1CCN(C(=O)Nc2ccc(Cl)c(Cl)c2)CC1,2.31%
8,COc1ccc(Nc2nccc(N3CCC(NC(=O)Nc4ccc5c(c4)OCO5)C3)n2)cc1 (stereo not given),1.7%
9,O=C(Nc1ccc(Cl)cc1)Nc1cccc(-c2cccc(-c3nc4cc(F)ccc4[nH]3)c2)c1,6.99%
10,COc1ccc(CNCc2ccccc2)cc1-c1ccc(OC)c(S(=O)(=O)NCCN2CCCC2)c1,-0.09%
11,N#CC(c1ccc(F)cc1)c1ccc2c(C(F)(F)F)cc(C(F)(F)F)nc2n1 (stereo not given),4.6%
12,CCN(CCCN1CCCCC1)c1cc(C)nc(Nc2ccc3c(c2)CCC3)n1,1.07%
13,Cc1cccc(Nc2nc3nonc3nc2Nc2cccc(Cl)c2Cl)c1C,7.64%
14,O=S(=O)(Nc1cccc(CCN2CCC(N3CCCCC3)CC2)c1)c1cccc2cccnc12,0.35%
15,CCCCCNC(=N)N/N=C/c1c[nH]c2ccc(OC)cc12,3.63%
16,O=C(N[C@@H](CC1CCCCC1)C(=O)NC1CCCCCC1)c1ccc(O)c(-c2ccc(Cl)c(Cl)c2)c1,1.39%
17,Cc1ccccc1C1CCN(C2CCC(NC(=O)c3csc(-c4cccc(Cl)c4)n3)CC2)CC1 (stereo not given),12%
18,O=C(NCc1ccc(Cl)cc1)c1ccc(CN2CCCN(Cc3cccc(O)c3)CC2)cc1,0.62%
19,O=C(C=Cc1ccc(Cl)c(Cl)c1)NCCCCCN1CCC(CCNC(=O)/C=C/c2ccccc2)CC1,0.26%
20,N=c1n(CCN2CCCC2)c2ccccc2n1CC(O)c1ccc(Cl)c(Cl)c1 (stereo not given),1.57%

# Target: Glucose transporter (Leishmania mexicana) (UniProt O61059)
# Experiment: ST_JUDE_LEISH: Cytotoxicity at 2uM final concentration against transgenic Leishmania Mexicana promastigotes LmGT2 that are glucose transport deficient and complemented with the L. Mexicana glucose transporter 2. Activity is measured by DNA content using SYBR green in vitro
# Type: functional
row,Compound,inhibition
1,Fc1cc(Cl)ccc1Nc1ccnc2cc(-c3ccc(CN4CCCCC4)o3)ccc12,0.77%
2,O=C(/C=C/c1ccc(Cl)c(Cl)c1)N1CCC(CN2CCC(c3c[nH]c4ccncc34)CC2)CC1,5.44%
3,COc1cc(Cc2cnc(N)nc2N)cc(OCCCC#N)c1OC,-1.3%
4,O=C(Nc1ccc(Br)cc1)N1CCC(n2c(-c3ccccc3)nc3cccnc32)CC1,4.12%
5,CC(C)c1cccc(OCC2CCN(c3ncc(C(=O)NC4CC4)cc3Cl)CC2)c1,-0.2%
6,CCCC(C)N(Cc1ccc(C(C)(C)C)cc1)C(=O)c1cccc(OC)c1 (stereo not given),-2.72%
7,Fc1ccc2[nH]cc(CCNCc3ccc(-c4cccc(-c5nc6ccccc6[nH]5)c4)cc3)c2c1,3.56%
8,Nc1ncc(Cc2ccc3c(ccc4ccccc43)c2)c(N)n1,11.9%
9,Cn1c(NC(=O)C2CCC(CNC(=O)c3ccc(O)c(-c4cccc([N+](=O)[O-])c4)c3)CC2)nc2ccccc21 (stereo not given),2.44%
10,O=c1cc(NCCCNCc2ccc(Cl)c(Cl)c2)[nH]c2ccc(Oc3ccccc3)cc12,-0.72%
11,CN(C)CCN(C)C(=O)c1cc(-c2ccncc2)c(-c2ccc(Cl)c(O)c2)o1,6.77%
12,COc1ccc(CNC2CCN(C)CC2)cc1-c1ccc(S(=O)(=O)NCc2ccccc2)cc1,5.02%
13,Fc1cccc2sc(Nc3nc(-c4ccccn4)cs3)nc12,-5.6%
14,CCc1c(C(=O)NC2CCC(N3CCC(c4ccccc4C)CC3)CC2)[nH]c2ccc(OC)cc12 (stereo not given),-0.08%
15,O=C(c1ccc(-c2cnc3[nH]cc(-c4ccc(C(=O)N5CCOCC5)cc4)c3c2)cc1)N1CCOCC1,-1.88%
16,COc1ccc2nccc([C@@H](O)CN3CCC(NCc4ccc5nsnc5c4)CC3)c2c1,-0.38%
17,COc1ccccc1NC(=O)Nc1ccc(-c2ccc(-c3nc4cc(C(F)(F)F)ccc4[nH]3)cc2)cc1,2.26%
18,CC(C)CCN1CCCN(Cc2ccc(C(=O)Nc3ccc(C(C)(C)C)cc3)cc2)CC1,1.41%
19,N#Cc1cccc(NC(=O)NC2CCN(CCCCCNC(=O)/C=C/c3ccc(Cl)c(Cl)c3)CC2)c1,8.54%
20,Cc1cc(C)c2nc(N3CCC(C(=O)NCCCN4CCC(N5CCCCC5)CC4)CC3)sc2c1,0.65%

row,Compound,inhibition
1,O=C(/C=C/c1ccc(Cl)c(Cl)c1)NCCCCCN1CCCN(C(=O)Nc2ccc(C(F)(F)F)cc2)CC1,5.5%
2,CS(=O)(=O)c1cccc(-c2cnc3[nH]cc(-c4ccc(C(=O)O)cc4)c3c2)c1,1.75%
3,CC12CCC(CN(CC(O)Cn3c4ccccc4c4cc(I)ccc43)C1)C2(C)C (stereo not given),0.07%
4,NS(=O)(=O)Cc1cccc(-c2ccnc3ccc(-c4cccc(S(N)(=O)=O)c4)cc23)c1,1.72%
5,Cc1ccc(OCCCCON2C(=N)N=C(N)NC2(C)C)cc1C,0.54%
6,O=C(Nc1ccsc1)Nc1cccc(-c2cccc(-c3nc4cc(F)ccc4[nH]3)c2)c1,-5.19%
7,O=C(/C=C/c1ccc(C(F)(F)F)cc1)NCCCCCN1CCN(C(=O)Nc2ccc(Cl)c(Cl)c2)CC1,-0.42%
8,COc1ccc(Nc2nccc(N3CCC(NC(=O)Nc4ccc5c(c4)OCO5)C3)n2)cc1 (stereo not given),1.21%
9,O=C(Nc1ccc(Cl)cc1)Nc1cccc(-c2cccc(-c3nc4cc(F)ccc4[nH]3)c2)c1,6.45%
10,COc1ccc(CNCc2ccccc2)cc1-c1ccc(OC)c(S(=O)(=O)NCCN2CCCC2)c1,3.45%
11,N#CC(c1ccc(F)cc1)c1ccc2c(C(F)(F)F)cc(C(F)(F)F)nc2n1 (stereo not given),1.81%
12,CCN(CCCN1CCCCC1)c1cc(C)nc(Nc2ccc3c(c2)CCC3)n1,0.58%
13,Cc1cccc(Nc2nc3nonc3nc2Nc2cccc(Cl)c2Cl)c1C,7.5%
14,O=S(=O)(Nc1cccc(CCN2CCC(N3CCCCC3)CC2)c1)c1cccc2cccnc12,-2.07%
15,CCCCCNC(=N)N/N=C/c1c[nH]c2ccc(OC)cc12,-0.13%
16,O=C(N[C@@H](CC1CCCCC1)C(=O)NC1CCCCCC1)c1ccc(O)c(-c2ccc(Cl)c(Cl)c2)c1,0.88%
17,Cc1ccccc1C1CCN(C2CCC(NC(=O)c3csc(-c4cccc(Cl)c4)n3)CC2)CC1 (stereo not given),8.46%
18,O=C(NCc1ccc(Cl)cc1)c1ccc(CN2CCCN(Cc3cccc(O)c3)CC2)cc1,2.04%
19,O=C(C=Cc1ccc(Cl)c(Cl)c1)NCCCCCN1CCC(CCNC(=O)/C=C/c2ccccc2)CC1,3.1%
20,N=c1n(CCN2CCCC2)c2ccccc2n1CC(O)c1ccc(Cl)c(Cl)c1 (stereo not given),9.08%
